From PubChem BioAssay (Tox21)
Records with an inconclusive call do not appear. Calls of active or inactive are those of the source. Unless noted, the call rests on the fitted dose curve; in most records, active means well fitted curve in the direction sought with a large enough effect in the repeat runs; inconclusive means weak or mixed curves; inactive means no such curve, though single readings can be large; an effect the other way counts as inactive or inconclusive.

What was measured:
[1] = A CellTox Green Cytotoxicity Assay to monitor cytotoxicity in HepG2 cells - 8 hour (AID 1224890); details: CellTox Green fluorescence; series mostly up to 76.8 µM; further: nearly all actives have a fitted effect of over 45% in size
Outline: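 Using 1536-well format, dye-containing HepG2 suspension was seeded, allowed 5 h at 37 C/5% CO2, dosed by pintool with compounds, positive and negative controls, and imaged for fluorescence across 40 h.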

[2] = qHTS assay to identify small molecule antagonists of the estrogen receptor alpha (ER-alpha) signaling pathway using the BG1 cell line in the presence of 0.1 nM 17-beta-estradiol - cell viability counter screen (AID 1259241); details: VM7Luc4E2 (BG1) viability, CellTiter-Fluor protease, 22 h, 0.1 nM estradiol agonist added; series mostly up to 92.4 µM; further: nearly all actives have a fitted effect of over 40% in size
Outline: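 Measures cytotoxicity alongside the ER-alpha antagonist readout: VM7Luc4E2 cells, charcoal-stripped serum, 0.1 nM 17beta-estradiol final, 22 hr compound incubation at 37C, CellTiter-Fluor fluorescence.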

[3] = qHTS assay to identify small molecule antagonists of the androgen receptor (AR) signaling pathway using the MDA cell line in the presence of 0.5 nM R1881 - cell viability counter screen (AID 1259242); details: MDA-kb2 viability, CellTiter-Fluor protease fluorescence, 16 h; series mostly up to 92.4 µM; further: nearly all actives have a fitted effect of over 45% in size
Outline: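 Viability of MDA-kb2 cells was multiplexed with the luciferase AR readout; after 16 hr with compounds and R1881 at 0.5 nM final, CellTiter-Fluor fluorescence was recorded.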

[4] = molecular target: Androgen receptor (Homo sapiens) (UniProt P10275); experiment: qHTS assay to identify small molecule antagonists of the androgen receptor (AR) signaling pathway using the MDA cell line in the presence of 0.5 nM R1881 (AID 1259243); details: MDA-kb2 MMTV-luciferase, R1881 0.5 nM, 16 h; series mostly up to 42.5 µM; further: nearly all actives have a fitted effect of over 50% in size
Chain of Androgen receptor (Homo sapiens) (P10275 whole entry, looked up): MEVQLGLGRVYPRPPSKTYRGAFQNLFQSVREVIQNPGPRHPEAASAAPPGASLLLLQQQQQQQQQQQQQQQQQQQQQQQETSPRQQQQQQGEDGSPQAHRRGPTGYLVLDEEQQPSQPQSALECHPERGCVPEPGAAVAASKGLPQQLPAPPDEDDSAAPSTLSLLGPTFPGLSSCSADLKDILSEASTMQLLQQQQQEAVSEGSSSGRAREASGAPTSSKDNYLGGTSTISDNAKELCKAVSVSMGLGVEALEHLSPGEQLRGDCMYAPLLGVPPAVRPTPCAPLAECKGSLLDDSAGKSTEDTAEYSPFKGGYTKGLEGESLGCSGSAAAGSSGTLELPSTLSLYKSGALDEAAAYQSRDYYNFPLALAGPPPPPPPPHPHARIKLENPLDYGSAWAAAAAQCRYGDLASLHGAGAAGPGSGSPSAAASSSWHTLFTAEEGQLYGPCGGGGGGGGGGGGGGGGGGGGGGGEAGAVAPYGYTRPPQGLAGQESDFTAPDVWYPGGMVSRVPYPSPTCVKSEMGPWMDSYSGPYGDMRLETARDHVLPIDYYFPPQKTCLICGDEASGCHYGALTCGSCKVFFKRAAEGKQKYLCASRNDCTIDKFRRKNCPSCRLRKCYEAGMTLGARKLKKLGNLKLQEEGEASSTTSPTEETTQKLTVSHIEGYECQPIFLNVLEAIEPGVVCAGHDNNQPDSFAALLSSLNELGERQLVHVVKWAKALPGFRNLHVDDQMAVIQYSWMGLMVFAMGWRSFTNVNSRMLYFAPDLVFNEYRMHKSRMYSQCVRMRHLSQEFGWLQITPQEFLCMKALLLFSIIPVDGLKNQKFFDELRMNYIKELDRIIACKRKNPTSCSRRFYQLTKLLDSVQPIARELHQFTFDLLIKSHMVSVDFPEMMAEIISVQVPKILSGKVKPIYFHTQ
Outline: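 Reporter cells cultured without CO2 receive test chemicals, then 0.5 nM R1881 final; after 16 hr at 37C, ONE-Glo is added and light output recorded.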

[5] = qHTS assay to identify small molecule phospholipidosis (PLD) inducers (AID 1259344; active means well fitted curve in the direction sought with a large enough effect; an effect the other way counts as inactive or inconclusive); details: HepG2 phospholipidosis, LipidTOX Red imaging, 24 h; series mostly up to 38.3 µM
Outline: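 Phospholipidosis is scored by imaging LipidTOX-stained pits in HepG2 cells exposed to compound for 24 h at 37 C; pit counts and integrated intensities per well and per cell serve as outputs.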

[6] = qHTS assay to identify small molecule HDAC inhibitors (AID 1259364); details: HCT-116 HDAC-Glo I/II luminescence, 2 h; series mostly up to 92.4 µM;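 further: wild-type HCT-116 cells with endogenous class I/II HDAC activity; top concentration of the series differs between compounds; nearly all actives have a fitted effect of over 45% in size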
Outline: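 Read-out: luminescence of HDAC-Glo I/II reagent, 30 min RT, reflecting class I/II deacetylase activity in whole HCT-116 cells pre-exposed 2 h to DMSO-dissolved compounds.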

[7] = qHTS assay to identify small molecule HDAC inhibitors - cell viability counter screen (AID 1259365); details: HCT-116 viability, CellTiter-Glo ATP luminescence, 2 h; series mostly up to 92.4 µM; further: nearly all actives have a fitted effect of over 50% in size
Outline: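 Following a 2hr exposure of overnight-plated wild-type HCT-116 cells to DMSO-delivered compounds, CellTiter-Glo was added and luminescence recorded after 30min at room temperature.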

[8] = qHTS assay to identify small molecule agonists of the sonic hedgehog signaling (Shh) pathway - cell viability counter screen (AID 1259366); details: NIH/3T3 Gli1-Luc viability, CellTiter-Fluor, 24 h; series mostly up to 92.4 µM; further: nearly all actives have a fitted effect of over 50% in size
Outline: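 After a 4hr attachment at 37C, NIH/3T3 cells bearing an integrated Gli1-driven luciferase reporter were dosed with compounds. Treatment lasted 24hr, with the final hour including CellTiter-Fluor for a fluorescence viability measurement.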

[9] = qHTS assay to identify small molecule antagonists of the sonic hedgehog signaling (Shh) pathway - cell viability counter screen (AID 1259367); details: NIH/3T3 Gli1-Luc viability, CellTiter-Fluor, 24 h; series mostly up to 42.5 µM; further: nearly all actives have a fitted effect of over 55% in size
Outline: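 Cells: 3T3 Gli1-Luc, 2,000/well, 4 hr pre-incubation. Compounds in DMSO, then conditioned medium. Incubation 24 hr, 37C, 5% CO2. CellTiter-Fluor at 23 hr, 1 hr, fluorescence.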

[10] = molecular target: Estrogen receptor (Homo sapiens) (UniProt P03372); experiment: qHTS assay to identify small molecule antagonists of the estrogen receptor alpha (ER-alpha) signaling pathway using the BG1 cell line in the presence of 0.1 nM 17-beta-estradiol (AID 1259244); details: VM7Luc4E2 (BG1) ERE-luciferase, antagonist mode, 0.1 nM E2, 22 h; series mostly up to 92.4 µM; further: nearly all actives have a fitted effect of over 50% in size
Chain of Estrogen receptor (Homo sapiens) (P03372 whole entry, looked up): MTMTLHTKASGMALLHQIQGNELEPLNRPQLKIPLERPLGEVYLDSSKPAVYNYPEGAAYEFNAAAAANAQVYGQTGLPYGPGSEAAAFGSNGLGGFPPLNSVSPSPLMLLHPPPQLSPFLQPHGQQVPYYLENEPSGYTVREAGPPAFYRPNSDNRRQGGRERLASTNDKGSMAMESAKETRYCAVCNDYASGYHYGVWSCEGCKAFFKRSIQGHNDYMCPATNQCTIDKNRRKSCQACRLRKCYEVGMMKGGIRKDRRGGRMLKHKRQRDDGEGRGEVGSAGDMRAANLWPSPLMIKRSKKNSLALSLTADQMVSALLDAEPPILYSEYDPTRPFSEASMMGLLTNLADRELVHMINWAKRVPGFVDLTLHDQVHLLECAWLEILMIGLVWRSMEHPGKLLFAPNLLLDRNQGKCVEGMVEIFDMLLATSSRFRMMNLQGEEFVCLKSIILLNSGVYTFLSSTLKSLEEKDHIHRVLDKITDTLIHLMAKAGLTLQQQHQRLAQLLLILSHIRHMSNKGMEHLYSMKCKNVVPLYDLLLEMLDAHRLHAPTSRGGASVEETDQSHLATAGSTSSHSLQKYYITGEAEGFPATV
Outline: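 Estradiol at 0.1 nM (final) stimulates the endogenous ER-alpha of VM7Luc4E2 cells carrying an ERE-driven luciferase; compounds are co-incubated 22 h at 37C and luciferase output quantified by luminescence.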
On the % scale 0 is the no-effect control and ±100 the full control effect.

CCCCOCCOCCOCc1cc2c(cc1CCC)OCO2
inactive: Potency [1] | outcome [2] | Potency [3] | Potency [4] | Potency [5] | Potency [6] | outcome [7] | Potency [8] | Potency [9]

N[C@@H](C(=O)N[C@@H]1C(=O)N2C(C(=O)O)=C(Cl)CS[C@H]12)c1ccccc1
inactive: cytotoxicity increase [1] -13.7% [at 6.97 µM] | activity change, negative = cytotoxicity [2] 0.43% [at 8.39 µM] | viability change, negative = cytotoxic [3] 4.33% [at 8.39 µM] | activity change, negative = inhibition [10] 7.81% [at 8.39 µM] | Potency [5] | activity change, negative = inhibition [6] 5.64% [at 8.39 µM] | activity change, negative = cytotoxicity [7] -0.59% [at 8.39 µM] | viability change, negative = cytotoxic [8] 1.34% [at 8.39 µM] | viability change, negative = cytotoxic [9] 3.69% [at 8.39 µM]

CCn1ccnc1CC1COc2ccccc2O1 (stereo not given)
inactive: Potency [1] | outcome [2] | Potency [3] | Potency [4] | outcome [10] | Potency [5] | outcome [7] | Potency [8] | Potency [9]

CCN1CCC[C@H]1CNC(=O)c1cc(S(N)(=O)=O)ccc1OC
inactive: Potency [1] | outcome [2] | Potency [3] | Potency [4] | Potency [5] | Potency [6] | outcome [7] | Potency [9]

O=C(O)c1ccccc1OP(=O)(O)O
inactive: Potency [1] | outcome [2] | Potency [3] | outcome [10] | Potency [5] | Potency [6] | outcome [7] | Potency [8] | Potency [9]

c1ccc([C@H]2CN3CCSC3=N2)cc1
inactive: Potency [1] | outcome [2] | Potency [3] | outcome [10] | Potency [5] | Potency [6] | outcome [7] | Potency [8] | Potency [9]

CCn1nc(C(=O)O)c(=O)c2cc3c(cc21)OCO3
inactive: Potency [1] | outcome [2] | Potency [3] | Potency [4] | outcome [10] | Potency [5] | Potency [6] | outcome [7] | Potency [8] | Potency [9]

CN1CCN(c2cc3c(cc2F)c(=O)c(C(=O)O)cn3-c2ccc(F)cc2)CC1
inactive: Potency [1] | outcome [2] | Potency [3] | Potency [4] | Potency [5] | Potency [6] | outcome [7] | Potency [8] | Potency [9]

CN1N=C(C(N)=O)CCC1=O
inactive: Potency [1] | outcome [2] | Potency [3] | Potency [4] | outcome [10] | outcome [7] | Potency [8] | Potency [9]

CC(C)(CC(=O)O)C(=O)O
inactive: Potency [1] | outcome [2] | Potency [3] | Potency [4] | outcome [10] | Potency [6] | outcome [7] | Potency [9]

N[C@H]1CN(c2c(F)cc3c(=O)c(C(=O)O)cn(C4C[C@H]4F)c3c2Cl)CC12CC2 (stereo not given in full)
inactive: Potency [1] | outcome [2] | Potency [3] | outcome [10] | Potency [5] | Potency [6] | outcome [7] | Potency [8] | Potency [9]

CCOc1ccc(C(=O)OCCN(CC)CC)cc1
inactive: Potency [1] | outcome [2] | Potency [3] | Potency [4] | Potency [5] | Potency [6] | outcome [7] | Potency [8] | Potency [9]

CC(NC(CCc1ccccc1)C(=O)O)C(=O)N1C(=O)N(C)CC1C(=O)O (stereo not given)
inactive: Potency [1] | outcome [2] | Potency [3] | Potency [4] | Potency [6] | outcome [7] | Potency [8] | Potency [9]

N=c1nc(N2CCCCC2)cc(N)n1O
inactive: Potency [1] | outcome [2] | Potency [3] | outcome [10] | Potency [5] | Potency [6] | outcome [7] | Potency [8] | Potency [9]

CC(C)(O)C(=O)c1ccccc1
inactive: Potency [1] | outcome [2] | Potency [3] | Potency [4] | outcome [10] | Potency [6] | outcome [7] | Potency [9]

Nc1nc2c(ncn2COC(CO)CO)c(=O)[nH]1
inactive: Potency [1] | outcome [2] | Potency [3] | outcome [10] | Potency [5] | Potency [6] | outcome [7] | Potency [8] | Potency [9]

CC(C)NC(=O)NC(C)C
inactive: Potency [1] | outcome [2] | Potency [3] | Potency [4] | outcome [10] | Potency [6] | outcome [7] | Potency [8] | Potency [9]

COc1ccc2c(c1)c(CC(=O)OCC(=O)O)c(C)n2C(=O)c1ccc(Cl)cc1
inactive: Potency [1] | outcome [2] | Potency [3] | Potency [4] | Potency [5] | outcome [7] | Potency [8] | Potency [9]

NS(=O)(=O)c1ccc(C(=O)O)cc1
inactive: Potency [1] | outcome [2] | Potency [3] | Potency [4] | outcome [10] | Potency [5] | Potency [6] | outcome [7] | Potency [8] | Potency [9]

O=c1cc(CO)occ1O
inactive: Potency [1] | outcome [2] | Potency [3] | outcome [10] | Potency [5] | Potency [6] | outcome [7] | Potency [8] | Potency [9]

COC(=O)[C@@H](N)Cc1ccc(O)c(O)c1
inactive: Potency [1] | outcome [2] | Potency [3] | Potency [4] | Potency [5] | Potency [6] | outcome [7] | Potency [8] | Potency [9]

NS(=O)(=O)c1cc2c(cc1Cl)NC(C1CC3C=CC1C3)NS2(=O)=O (stereo not given)
inactive: Potency [1] | outcome [2] | Potency [3] | Potency [4] | outcome [10] | Potency [5] | Potency [6] | outcome [7] | Potency [8] | Potency [9]
